uPA generation: cell surface uPA generation inhibition; cell surface uPA generation assay, qHTS; Potency, µM (top dose mostly 38.3 µM), inactives show top-dose activity change, negative = inhibition, usual class: inhibitors; 330,000 tested, 0.31% active; active = well fitted inhibition curve with a large enough effect; inconclusive = small, poorly fitted or top-dose-only effect; inactive = no such curve, though single readings can be large or run the other way; tested in mouse RAW 264.7 cells; note: potency is the fitted concentration of half-maximal effect; nearly all actives have a fitted effect of over 55% in size
TDP1 cell CPT: DT40-hTDP1 cell growth loss with CPT | chicken DT40 Tdp1-/-;hTDP1 cells + 20 nM CPT, ATP luminescence, 48 h | Potency, µM (top dose mostly 46.2 µM), without a hit: at the highest dose activity change, negative = growth inhibition, actives largely listed as inhibitors | 420,000 tested, 12% active; note: potency is the fitted concentration of half-maximal effect; nearly all actives have a fitted effect of over 55% in size
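Chicken DT40 Tdp1-/- cells stably complemented with human TDP1 were seeded at 400 cells/well in medium containing 20 nM camptothecin, exposed to pin-transferred compounds, and grown at 37 °C for at least 48 hr. Viability was read as ATP luminescence.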
HT1080 IDH1KD tx: HT-1080 IDH1 knockdown cell toxicity (counter line); HT-1080 IDH1 knockdown viability, ATP luminescence, 48 h; Potency, µM (titrated, usually from 46.1 µM), inactives show at the top dose activity, negative = toxicity, usual class: cytotoxic; 360,000 tested, 2% active; AID 686971;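 note: potency is the fitted concentration of half-maximal effect; 0% = DMSO wells and -100% = cell-free medium wells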
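% activity derives from luminescence (CellTiter-Glo), normalised to DMSO and no-cell wells. HT-1080-IDH1KD cells, 750/well, had 48 h compound exposure at 37 °C.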
HT1080-NT tox: kills 2HG-producing HT-1080-NT fibrosarcoma cells; HT-1080-NT fibrosarcoma viability, CellTiter-Glo ATP luminescence, 48 h; Potency, µM (titrated, usually from 46.1 µM), for the others: at the highest dose activity, negative = less viability, actives largely listed as cytotoxic; 360,000 tested, 1.6% active; AID 686970;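 note: NT is the 2HG producing partner of a matched IDH1 knockdown line; potency is the fitted concentration of half-maximal effect; 0% = DMSO-treated cells and -100% = media-only wells without cells; nearly all actives have a fitted effect of over 55% in size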
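Luminescent CellTiter-Glo readout after 48 hours of compound exposure at 37 degrees C defined viability of HT-1080-NT cells. Activity was normalized to DMSO wells and cell-free media wells; concentration-response curves were fitted and assigned curve classes.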
DT40 TDP1 no CPT: qHTS for Inhibitors of human tyrosyl-DNA phosphodiesterase 1 (TDP1): qHTS in cells in absence of CPT | Potency, µM (highest dose often 46.2 µM), for the others: at the highest dose activity change, negative = growth inhibition, most hits filed as inhibitors | DT40 Tdp1-/- hTDP1 cells, no CPT, ATP luminescence, 48 h | 420,000 tested, 15% active; note: potency is the fitted concentration of half-maximal effect; nearly all actives have a fitted effect of over 55% in size
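DT40 Tdp1-/-;hTDP1 cells, no CPT (DMSO vehicle only), 400 cells/well; compounds pin-transferred; ≥48 hr, 37 °C; CellTiter-Glo 30 min RT dark, luminescence read.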
IL1B secr inh: inflammasome signaling inhibition, IL-1 beta readout | THP-1 LPS/ATP IL-1B secretion, AlphaLISA, 16 h; hits give low values | 360,000 tested, 4.7% active | activity change, % at 57.5 µM; in the data active = activity change below about -50%; inconclusive = mostly about -30% to -49%
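THP-1 cells pretreated 1 hr with compounds (up to 57.5 uM final), then stimulated with LPS (250 ng/mL final) plus ATP (1.25 mM final); secreted IL-1B measured by AlphaLISA after 16 hr, decreased signal indicating inhibition.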
Active calls of the source: *; ? = inconclusive; · = no result given; [ ] = dose if it differs, or a comment. Hits are enriched below; roughly 19% of the tested compounds scored in any of these assays. Unless noted, calls come from the whole dose curve; as a rule, active = well fitted curve in the direction sought with a large enough effect; inconclusive = small, poorly fitted or top-dose-only effect, or another doubt; inactive = no such curve, though single readings can be large; an effect the other way counts as inactive or inconclusive. Unless noted, % is set by controls: 0 for no effect and ±100 for the full control effect.

SMILES	uPA generation	TDP1 cell CPT	HT1080 IDH1KD tx	HT1080-NT tox	DT40 TDP1 no CPT	IL1B secr inh
CCN(c1ccccc1)S(=O)(=O)c1ccc(Cl)c(C(=O)NC2CCN(Cc3ccccc3)CC2)c1	-14.5%	9.2µM*	-12.9%	-11.9%	6.51µM*	-21.2
c1ccc(-c2nc3ccccc3c3nc4ccccc4n23)cc1	-10.2%	6.5%	17.4%	5.1%	-4.8%	8.8
Cc1ccc(N2CCN(C(=O)CCS(=O)(=O)c3cc4c(cc3Cl)NC(=O)CO4)CC2)c(C)c1	·	23.1µM*	·	·	20.6µM*	·
CCCCOc1ccc(C(O)(CCC)CCN2CCOCC2)cc1 (centres undefined)	0.9%	20.6µM*	-24.7%	-7.6%	16.4µM*	0.0
N#CCCN1CCN(C(=S)c2ccc(-c3cccc(Cl)c3)o2)CC1	-6.9%	?	-28.1%	-5.5%	-29.0%	-24.4
Cc1cccc(NC(=O)C2CCN(C(=O)N3CCOc4ccccc43)CC2)c1C	-5.8%	?	0.0%	10.7%	?	?
CCCNC(=O)CCc1c(C)nc2nc(CNC(=O)c3ccccc3)nn2c1C	·	13.8%	·	·	-4.0%	·
COc1ccc(CCn2c3c(c(=O)[nH]c2=S)CN(CC(C)C)CN3)cc1OC	·	?	16.6%	2.2%	?	·
O=C(N/N=C/c1cccc(O)c1)c1ccc(NC(=O)c2cccc([N+](=O)[O-])c2)cc1	8.9%	?	-30.0%	-13.3%	18.4µM*	-4.2
CCOC(=O)c1ccc(NC(=O)Cn2c(-c3nonc3N)nc3ccccc32)cc1	11.2%	16.4µM*	-0.3%	-3.2%	?	-7.7
CC(C)NC(=O)C(c1ccc(F)cc1)N(Cc1ccco1)C(=O)CCC(=O)Nc1ccccn1 (centres undefined)	-1.1%	5.0%	-0.4%	8.1%	-3.7%	-7.8
O=C(NCc1cccc(C(F)(F)F)c1)c1ccc2c(c1)OCCO2	5.3%	-19.1%	-25.8%	-5.2%	-25.1%	17.8
O=C(Nc1cc(Br)c(O)c(Br)c1)c1cccc(NC(=O)c2ccco2)c1	8.2%	-26.5%	0.6%	-0.6%	-25.6%	2.4
CCOc1ccccc1NC(=O)CCS(=O)(=O)c1ccc2c(c1)oc(=O)n2C	·	-11.0%	·	·	-19.1%	·
COc1ccc(Nc2nc3ccccc3c(=O)[nH]2)cc1	3.2%	?	4.7%	6.3%	?	2.5
CC(=O)Nc1ccc(OS(=O)(=O)c2cc(Cl)ccc2C)cc1	-6.9%	20.6µM*	-5.5%	-3.6%	14.6µM*	27.3
CCN(CC(=O)N1CCCC1)S(=O)(=O)c1cc(C)ccc1OC	-0.3%	17.7%	4.2%	10.3%	-2.7%	1.8
CN1Cc2c(C(=O)OC(C)(C)C)ncn2-c2ccsc2C1=O	·	0.2%	·	·	-4.4%	·
CCc1ccc2oc(C(=O)Nc3nc(-c4ccccc4)ns3)c(C)c2c1	·	-19.6%	·	·	-21.3%	·
CSC1=NC(C)(C)C=C(/C=C/c2c(Cl)cccc2Cl)N1	-6.0%	14.3%	?	-19.3%	4.3%	-97.2*
Cc1ccc(C)c(NC(=O)CSc2c3c(nc4ccc(Cl)cc24)CCCC3)c1	·	20.6µM*	·	·	20.6µM*	·
COc1cccc(C(=O)OCC(=O)NC23CC4CC(CC(C4)C2)C3)c1	-0.2%	-10.8%	9.7%	-0.6%	-8.1%	-1.2
COc1ccc(NC(=O)c2cccs2)cc1	-15.4%	-15.3%	-4.9%	-8.4%	?	-0.9
CCOc1ccccc1CNC(=O)c1ccc(-c2nc(CSc3ccc(C)cc3)c(C)o2)cc1	·	9.2µM*	·	·	13µM*	·
COC(=O)[C@]12CCCCC=C1N(Cc1cccc3ccccc13)C(=O)[C@H](CC(=O)NCCc1ccccc1OC)C2	·	?	-29.9%	?	?	0.0
SMILES	uPA generation	TDP1 cell CPT	HT1080 IDH1KD tx	HT1080-NT tox	DT40 TDP1 no CPT	IL1B secr inh
COc1ccc(C(=O)CCNc2ccc3c(c2)OCCO3)cc1	-5.2%	14.6µM*	-7.3%	4.3%	13µM*	-52.7*
CCOc1ccc(NC(=O)c2cc3cc(C)ccc3n2C)cc1	·	-4.4%	·	·	-21.4%	·
COc1ccc(C(=O)/C=C/c2cn(CC(O)CN3CCN(C)CC3)c3ccccc23)cc1OC (centres undefined)	-3.5%	?	14.6µM*	16.4µM*	?	·
CCCC(=O)Nc1nc(C)c(-c2csc(Nc3cc(OC)ccc3OC)n2)s1	5.2%	4.61µM*	-25.0%	-9.0%	6.51µM*	-1.3
O=C(NC1CCN(Cc2ccc(Cl)cc2Cl)CC1)c1ccccc1	-4.8%	20.6µM*	0.7%	2.7%	18.4µM*	-50.1*
O=[N+]([O-])c1cccc(COc2cccc(CN3CCCC3)c2)c1	-6.9%	?	1.5%	-3.3%	?	-6.6
CC(C)OC(=O)CSc1nnc(-c2ccc(O)cc2)n1Cc1ccccc1	2.4%	-12.1%	8.5%	13.3%	-26.5%	-17.2
O=C(Nc1ccc2c(c1)OCCO2)c1ccc(Br)s1	-9.5%	?	-0.9%	-5.2%	?	-76.5*
OCCCNCc1cc2ccc(F)cc2nc1N1CCN(c2cccc(Cl)c2)CC1	·	-6.4%[9.04 µM]	·	·	-38.0%	·
COCCNC(=O)c1ccc(-c2cn[nH]c2)c2ccoc12	·	?	-1.8%	-0.7%	-2.5%	3.0
Cc1ccc(Nc2nc(NCc3ccccc3)nc3ccsc23)c(C)c1	·	23.1µM*	?	?	6.51µM*	?
COc1ccccc1N1CCN(Cc2cc(=O)oc3cc(C)ccc23)CC1	·	23.1µM*	-4.2%	1.6%	?	?

From PubChem
